This is a sample that favours compounds with a hit; in the whole collection about 4.2% have one here.
GDH-TPI inh = counter-screen for M. tuberculosis FBA inhibitors: GDH-TPI coupled enzymes. GDH-TPI coupled enzyme counterscreen, NADH absorbance. inhibition, % at 4.8 µM. 360,000 compounds, 1.2% hits. AID 588335; in the data active = inhibition above about 30%;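 also: 0% = DMSO wells and 100% = wells lacking the enzyme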
BJeLR viability = kills HRASV12-expressing BJeLR cells; BJeLR (HRASV12) viability, CellTiter-Glo ATP luminescence, 48 h; inhibition, % (no concentration beside the values); 300,000 compounds, 0.17% hits; in the data active = inhibition above about 50%
PrPC TRFRET = inhibitors of human cell surface prion protein PrPC | 370,000 compounds, 0.43% hits | inhibition, % at 13.8 µM | AID 720596 | TR-FRET read-out; in the data active = inhibition above about 24%; also: 0% = median of the test wells and 100% = reference compound wells
RecA splice inh = inhibitors of M. tuberculosis RecA intein splicing; 290,000 compounds, 0.75% hits; cell-free RecA intein splicing, fluorescence; inhibition, % (concentration not given with the values); in the data active = inhibition above about 30%;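 also: 0% = vehicle wells and 100% = reference inhibitor control wells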
Target sequence (P9WHJ3 whole entry, looked up, canonical isoform): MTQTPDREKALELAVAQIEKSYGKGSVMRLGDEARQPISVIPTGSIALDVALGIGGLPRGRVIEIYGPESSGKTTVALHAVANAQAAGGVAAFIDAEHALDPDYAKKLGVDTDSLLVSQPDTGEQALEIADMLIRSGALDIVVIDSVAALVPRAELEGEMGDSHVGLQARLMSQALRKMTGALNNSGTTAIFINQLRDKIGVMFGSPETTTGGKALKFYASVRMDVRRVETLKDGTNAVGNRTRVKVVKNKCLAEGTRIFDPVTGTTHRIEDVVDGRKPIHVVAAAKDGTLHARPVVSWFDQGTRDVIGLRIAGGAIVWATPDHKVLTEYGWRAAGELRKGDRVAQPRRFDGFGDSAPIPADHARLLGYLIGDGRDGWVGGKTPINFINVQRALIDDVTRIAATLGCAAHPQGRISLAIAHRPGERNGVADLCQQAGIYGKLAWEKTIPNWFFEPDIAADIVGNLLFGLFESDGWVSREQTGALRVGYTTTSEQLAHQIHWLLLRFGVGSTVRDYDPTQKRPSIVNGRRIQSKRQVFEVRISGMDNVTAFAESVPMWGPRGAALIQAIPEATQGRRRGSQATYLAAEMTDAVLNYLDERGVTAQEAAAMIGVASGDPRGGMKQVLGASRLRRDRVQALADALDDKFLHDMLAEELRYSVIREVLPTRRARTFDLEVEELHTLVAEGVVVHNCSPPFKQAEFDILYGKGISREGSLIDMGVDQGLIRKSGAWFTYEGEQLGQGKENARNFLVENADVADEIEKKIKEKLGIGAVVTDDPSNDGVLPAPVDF
FBA Mtb inh = inhibits M. tuberculosis FBA enzyme; purified M. tuberculosis FBA, fluorescence read-out; inhibition, % at 1 µM; 360,000 compounds, 2.3% hits; AID 588726; in the data active = inhibition above about 27%;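 also: 0% = vehicle and 100% = reference inhibitor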
Numbers without * were called inactive; i = inactive; x = no result given; + = active, no number.

SMILES	GDH-TPI inh	BJeLR viability	PrPC TRFRET	RecA splice inh	FBA Mtb inh
O=C1Nc2ccc([N+](=O)[O-])cc2C1(O)N1CCCCCC1 (centres undefined)	33*	-12	-18	0	-1
COc1cccc2c(=O)c3c(cnn3C)n(C)c12	1	10	-6	i	+
CCCCCOC(=O)c1c(N)n(CCOC)c2nc3ccccc3nc12	23	10	-5	-134	+
Cc1cc2oc(C(=O)NCc3ccccc3)cc(=O)c2cc1C	15	1	-6	-2	5
CCc1nnc(NC(=O)/C=C/c2ccco2)s1	47*	-2	-3	x	-2
CCOC(=O)c1ccc(N2C(=O)c3n[nH]c(-c4ccco4)c3C2c2ccc([N+](=O)[O-])cc2)cc1 (centres undefined)	14	-10	1	32*	-1
COc1ccccc1-c1c(C)oc2c(CN3CCN(C)CC3)c(O)ccc2c1=O	21	0	1	-2	143*
CCOc1ccccc1N/C=C(\C#N)c1nc2ccccc2n1C	-4	3	2	0	5
CCNC(=O)c1sc(=S)n(CC)c1N	32*	-1	-3	-6	-2
CCCCCCCN(C(=O)CCl)c1cccc(C)c1	-10	92*	6	-2	3
CCOC(=O)[C@]12CCCCC/C=C\1N(CCc1ccc(Cl)cc1)C(=O)[C@H]2CC(=O)NCCCCc1ccccc1	x	x	1	x	x
COc1ccc(-c2cc(=O)c3cc(O)ccc3o2)cc1	29	-5	7	-3	1
COP(=O)(O)C(Cc1ccccc1)NC(=O)OCc1ccccc1 (centres undefined)	x	x	14	x	x
c1ccc(Nc2nc(N3CCCC3)nc(N3CCCC3)n2)cc1	6	-3	2	1	2
COc1ccc(-c2c(-c3ccc(OC)c(F)c3)c3ccccc3n2C)cc1	16	x	3	x	37*
O=c1[nH]cnc2nc(-c3ccc(N(CCCl)CCCl)cc3)[nH]c12	47*	x	11	x	x
O=C(Cn1cc(COc2ccc3ccc(=O)oc3c2)nn1)c1ccc(O)cc1	41*	x	13	x	7
CN(C)/C=N/NC(=O)c1ccccc1	-7	-4	-1	-1	-6
O=c1c2ccccc2nc2n1CCCCN2	3	2	-2	1	68*
COc1ccc(CN2C[C@]3(C=C4CCCCC4n4c(=O)n(-c5ccccc5)c(=O)n43)N=C2NC(=O)c2ccccc2)c(OC)c1 (some centres undefined)	x	x	13	x	x
O=C(/C=C/c1ccc(Cl)cc1)N1CCN(c2ccccn2)CC1	9	13	-6	0	0
N#Cc1c(N)n(C2CCCCC2)c2nc3ccccc3nc12	14	-5	-6	-88	117*
O=C(Nc1ccccc1C(=O)NCC1CCCO1)c1ccccc1 (centres undefined)	-3	4	12	0	-7
CN(C)CCCNC(=O)/C(=C\c1ccc(-c2ccc(Br)cc2)o1)NC(=O)c1ccccc1	25	6	-8	1	4
CCN(CC)c1ccc(/C=N/NC(=O)CNC(=O)/C=C/c2ccco2)cc1	44*	0	-10	1	7
SMILES	GDH-TPI inh	BJeLR viability	PrPC TRFRET	RecA splice inh	FBA Mtb inh
Cc1cc(N/C(=C\C(=O)c2ccccc2)c2ccccc2)ccc1Br	x	x	8	x	x
COc1cc(OC)c2cc(C(=O)N/N=C/c3cccc(OC)c3O)[nH]c2c1	43*	-11	9	3	6
O=c1cc(N2CCN(c3ccnc4cc(Cl)ccc34)CC2)[nH]c(=O)n1C1CCCCC1	x	x	-9	x	x
CCCN(CCC)CCNC(=O)CCC(=O)Nc1ccc2nc(N3CCOCC3)cc(C)c2c1	10	10	-4	-1	127*
Cc1ccc(-n2c(COc3ccccc3)nnc2SCC(=O)Nc2ccc3c(c2)OCO3)cc1	x	x	14	x	x
O=C(O)c1ccc(N/N=C/c2ccc3c(c2)OCO3)cc1	33*	42	4	-4	-5
Cc1nc2nc(-c3cccs3)[nH]c2cc1Br	53*	10	15	1	7
CCCCNC(=O)C1CCCN1C(=O)Nc1cc(C)cc(C)c1 (centres undefined)	x	x	-5	x	x
COc1ccc(-c2nc(-c3ccccc3)nc(N3CCN(C)CC3)c2C#N)cc1	9	-1	6	1	38*
CN(C)c1ccc(/C=C2\SC(=O)N(CCc3nnc(N)s3)C2=O)cc1	32*	1	-11	-3	-22
Cc1cc(=O)oc(C)c1C(=O)NCCC(C)C	32*	8	-3	0	0
Nn1c(SCc2ccc([N+](=O)[O-])cc2)nnc1-c1n[nH]c2c1CCC2	x	x	-17	x	x
C#Cc1ccc(C(=O)Nc2cc(C(N)=O)ccc2N2CCOCC2)cc1	32*	1	3	1	1
CC1=CC(c2ccccc2)n2nc(N3C(=O)C4CC=CCC4C3=O)nc2N1 (centres undefined)	3	3	-3	-11	175*
CCC(C)(O)c1[nH]c2ccc(C#N)cc2c1C (centres undefined)	18	-7	2	-3	6
O=c1c2ccccc2nc(/C=C/c2cccnc2)n1Cc1ccccc1	15	2	1	49*	-1
C=CCOC(=O)N1CCN(C(=O)c2ccc3nc(C)n(C4CCCC4)c3c2)CC1	x	x	7	x	x
CCC[C@H]1[C@@H](OC(=O)NCc2ccc(OC)cc2)CC[C@@]23CCCN2C(=O)CCC[C@@H]13	x	x	7	x	x
O=C(O)c1ccc(N/N=C/c2cn(Cc3ccc(F)cc3)c3ccccc23)cc1	44*	4	12	5	12
O=C(N/N=C/c1c(O)n(C2CCCCC2)c(=S)[nH]c1=O)c1ccccc1O	15	4	-4	37*	7
CN(C)/C=N/c1ncc(C(=O)c2ccccc2)s1	32*	8	-3	0	1
CN(C)N=Nc1ccc(S(=O)(=O)/N=C(\O)c2ccccc2)cc1	39*	-1	4	-1	1
CC(/C=N/n1c(-c2cc(C)[nH]n2)n[nH]c1=S)=C\c1ccco1	12	-11	-2	x	-1
Brc1ccc(Cn2nnc(-c3ccc(N4CCOCC4)cc3)n2)cc1	x	x	-4	x	x
CCC(=O)N1CCN(c2ccc(NC(=O)c3cc4ccccc4o3)cc2Cl)CC1	22	2	32*	8	-1
SMILES	GDH-TPI inh	BJeLR viability	PrPC TRFRET	RecA splice inh	FBA Mtb inh
C(=C\c1ccccc1)/C=N/Nc1nc2ccccc2[nH]1	39*	5	5	1	0
c1ccc(Cn2c(SC3CCCCC3)nnc2-c2cccnc2)cc1	x	x	-3	x	x
COC(=O)[C@]12C[C@H](CC(=O)NCCCN3CCCC3=O)C(=O)N(CCC3=CCCCC3)C1=C[C@H](C(C)C)O[C@@H]2C1CC1	x	x	2	x	x
CC(=O)N1CCCN(C(=O)CCn2nnc3ccccc32)CC1	x	x	-5	x	x
C[C@@H]1COc2cccc(NC3CC3)c2S(=O)(=O)N1	x	x	5	x	x
Cc1ccc(N2C(=O)SC(Cc3ccccc3)C2=O)cc1 (centres undefined)	6	22	2	0	2
